Bioassay records: PubChem BioAssay, National Center for Advancing Translational Sciences (NCATS)
TDP1 cell noCPT: qHTS for Inhibitors of human tyrosyl-DNA phosphodiesterase 1 (TDP1): qHTS in cells in absence of CPT; AID 686978, 2013; DT40 Tdp1-/- hTDP1 cells, no CPT, ATP luminescence, 48 h; Potency, µM (doses to about 46.2 µM), without a hit: at the top dose activity change, negative = growth inhibition, usual class: inhibitors; actives 15% (n = 420,000); further: potency means the concentration at half of the fitted maximal effect; nearly all actives have a fitted effect of over 55% in size
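Chicken DT40 Tdp1-/- cells stably complemented with human TDP1 were seeded at 400 cells/well with DMSO in place of 20 nM camptothecin. After compound pinning, cells grew at least 48 hr at 37 °C; viability read by CellTiter-Glo luminescence.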
IL1B secr inh: qHTS for Inhibitors of Inflammasome Signaling: IL-1-beta AlphaLISA Primary Screen; THP-1 LPS/ATP IL-1B secretion, AlphaLISA, 16 h; stronger effect = lower value; activity change, % at 57.5 µM; actives 4.7% (n = 360,000); AID 743279, 2014; in the data active means activity change below about -50%; inconclusive means mostly about -30% to -49%
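Secreted IL-1B measured by AlphaLISA bead assay after 16 h compound exposure of THP-1 cells; compounds (final up to 57.5 uM) added 1 h before LPS (250 ng/mL) and ATP (1.25 mM) stimulation; lower signal means less secretion.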
Six1-Eya2 blk: qHTS Assay for Inhibitors of the Six1/Eya2 Interaction. activity change, % (test concentration not listed). AlphaScreen GST-Six1/His-Eya2 binding, biochemical; stronger effect = lower value. AID 651725, 2012. actives 0.56% (n = 360,000); in the data active means activity change below about -65%; inconclusive means mostly about -30% to -63%
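Six1/Eya2 binding was read as AlphaScreen signal after compounds were pinned into GST-Six1 plus His-tagged Eya2 (5X stock 250/500 nM) in pH 8.0 Tris/NaCl/TCEP buffer, beads added, then incubated 1 h, 37 C, dark.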
TDP1 inh: qHTS Assay for Inhibitors of Tyrosyl-DNA Phosphodiesterase (TDP1); Tyrosyl-DNA phosphodiesterase 1 (Homo sapiens), Q9NUW8; recombinant TDP1, AlphaScreen DNA substrate cleavage; Potency, µM (highest dose often 130 µM), inactives show at the top dose activity change, negative = inhibition, usual class: inhibitors; actives 0.28% (n = 350,000); AID 485290, 2010; further: potency means the concentration at half of the fitted maximal effect; nearly all actives have a fitted effect of over 40% in size
Target sequence (Q9NUW8 whole entry, looked up): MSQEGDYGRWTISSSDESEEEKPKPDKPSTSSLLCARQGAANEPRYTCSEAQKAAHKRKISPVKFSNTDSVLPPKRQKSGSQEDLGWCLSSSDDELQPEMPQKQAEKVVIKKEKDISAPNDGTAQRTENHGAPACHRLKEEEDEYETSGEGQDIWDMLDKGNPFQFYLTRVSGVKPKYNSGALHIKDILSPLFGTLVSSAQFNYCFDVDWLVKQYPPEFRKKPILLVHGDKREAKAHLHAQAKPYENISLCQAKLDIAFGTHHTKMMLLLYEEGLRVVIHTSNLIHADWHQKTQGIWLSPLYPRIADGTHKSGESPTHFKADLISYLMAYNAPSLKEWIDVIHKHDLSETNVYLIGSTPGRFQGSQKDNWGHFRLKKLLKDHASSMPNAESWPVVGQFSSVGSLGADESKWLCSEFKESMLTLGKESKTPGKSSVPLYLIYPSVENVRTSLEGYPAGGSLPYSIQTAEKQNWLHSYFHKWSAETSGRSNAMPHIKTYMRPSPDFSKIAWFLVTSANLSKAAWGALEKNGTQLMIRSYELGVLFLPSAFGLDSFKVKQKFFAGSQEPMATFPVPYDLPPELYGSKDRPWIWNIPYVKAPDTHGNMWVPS
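AlphaScreen read-out: signal falls as enzyme removes the 3' tyrosine-FITC from a 5'-biotinylated DNA oligo (15 nM, 5 min, RT). Enzyme was E. coli-made recombinant Tdp1 at 1 nM, exposed to compound for 15 min beforehand; beads 10 ug/ml, 10 min.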
TDP1 cell CPT: qHTS for Inhibitors of human tyrosyl-DNA phosphodiesterase 1 (TDP1): qHTS in cells in presence of CPT. chicken DT40 Tdp1-/-;hTDP1 cells + 20 nM CPT, ATP luminescence, 48 h. Potency, µM (top dose mostly 46.2 µM), without a hit: top-dose activity change, negative = growth inhibition, actives largely listed as inhibitors. actives 12% (n = 420,000); further: potency means the concentration at half of the fitted maximal effect; nearly all actives have a fitted effect of over 55% in size
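Chicken DT40 Tdp1-/- cells complemented with human TDP1, 400 cells/well, exposed to compounds plus 20 nM camptothecin for at least 48 h at 37 C; viability read as ATP content by CellTiter-Glo luminescence.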
CtBP-E1A inh: qHTS Assay for Inhibitors of the CtBP/E1A Interaction. CtBP / adenovirus E1A interaction (AlphaScreen). AlphaScreen GST-E1A/His-CtBP binding, 1536-well; stronger effect = lower value. activity change, % (concentration not given with the values). actives 0.49% (n = 340,000); in the data active means activity change below about -65%; inconclusive means mostly about -30% to -63%
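Protein mix (5X: 125 nM each GST-E1A, His-CtBP) was incubated with pinned compound 2 h at 37 deg C in dark, in 50 mM Tris pH 8.0 buffer with 300 mM NaCl. Glutathione donor and nickel acceptor beads followed; AlphaScreen signal read after 1 h.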
Active calls of the source: *; ? = inconclusive; . = no result shown. Shown are actives, neighbours in structure and some others; about 18% of the full set was active somewhere. Unless noted, the call rests on the fitted dose curve; in most records, active means well fitted curve in the direction sought with a large enough effect; inconclusive means small, poorly fitted or top-dose-only effect, or another doubt; inactive means no such curve, though single readings can be large; an effect the other way counts as inactive or inconclusive. On the % scale 0 is the no-effect control and ±100 the full control effect.

SMILES	TDP1 cell noCPT	IL1B secr inh	Six1-Eya2 blk	TDP1 inh	TDP1 cell CPT	CtBP-E1A inh
COc1ccc(Cl)cc1C(=O)NNC(=O)CCNS(=O)(=O)c1ccccc1	-17%	14	0	2%	-10%	-1
COc1ccccc1OCc1ccc(C(=O)c2ccccc2)cc1	?	?	19	.	-15%	29
Cn1c(N/N=C/c2cccs2)nc2c1c(=O)n(Cc1ccccc1)c(=O)n2C	-27%	19	?	3%	-16%	?
COc1cc(CN2CCC(Cc3ccccc3)CC2)cc([N+](=O)[O-])c1O	17%	20	3	.	0%	0
O=C1CC[C@H](OCc2ccccc2)CCN1[C@H](CSc1ccccc1)Cc1ccccc1	?	-8	-3	.	-27%	-3
NC(=S)N/N=C/c1ccc(-c2ccccc2)o1	?	-24	-8	7%	?	-2
CCc1ccc(CNC(=O)CCCn2ccc3cc(S(=O)(=O)N4CCCC4)ccc32)cc1	4.1µM*	.	.	3%	4.6µM*	.
COC(=O)C1(C(=O)OC)CCCCN(S(=O)(=O)c2ccc(C)cc2)CCC1	21µM*	3	6	.	?	-5
O=c1cc(-c2ccccc2)[nH]n1-c1nc2ccccc2[nH]1	?	13	-81*	11%	?	-77*
CN(C)c1ccc(/C=N/NC(=O)Cn2nnc3ccccc32)cc1	-24%	32	-14	3%	-7%	-4
Cc1ccc(NC(=O)c2cccs2)cc1S(=O)(=O)Nc1cccc(Cl)c1	?	-131*	-15	-3%	-13%	-8
COC(=O)COc1ccc(S(=O)(=O)N2CCCCCC2)cc1	-5%	19	10	5%	7%	2
CN(c1ccc([N+](=O)[O-])cc1/C=N/NC(=O)COc1ccccc1)C1CCCCC1	16µM*	-3	2	0%	?	4
CC(=O)N1CCN(c2ccc(Oc3nc(-c4ccccc4)nc4ccccc34)cc2)CC1	-10%	-11	5	.	-10%	4
Cc1ccc(NC(=O)NCC2CCN(Cc3cc(C)ccc3Cl)CC2)c(C)c1	?	9	15	5%	?	5
COc1ccc(CCN2CC(C(=O)Nc3nnc(Cc4ccccc4)s3)CC2=O)cc1OC (configuration not stated)	?	19	-2	1%	0%	.
COc1ccc(C(=O)c2sc(Nc3ccccc3)c(C(=O)Nc3ccc(OC)c(OC)c3)c2N)cc1	16µM*	-5	-17	13%	26µM*	-12
COc1ccc(OCCn2cc(C=O)c3ccccc32)cc1	?	-10	-4	.	?	3
COc1ccc(CCNC(=O)Cc2ccc(NC3=NC4CS(=O)(=O)CC4S3)cc2)c(OC)c1 (configuration not stated)	-3%	-13	-1	.	5%	2
Cc1ccc(OCC(=O)NNC(=O)Cc2ccc(S(=O)(=O)N3CCOCC3)s2)cc1	-83%	-9	0	.	-12%	-7
COc1cc2c(cc1NC(=O)C(Cl)Cl)-c1ccc(NC(=O)C(Cl)Cl)cc1C2	8.2µM*	-97*	-9	.	8.2µM*	-8
Oc1ccc(N2CCN(C(c3cccnc3)c3nnnn3Cc3ccccc3)CC2)cc1 (configuration not stated)	18µM*	5	-4	1%	?	7
O=C(Cn1nnc2ccccc21)Nc1ccccc1[N+](=O)[O-]	-50%	-79*	-2	6%	6%	-3
CC1CCN(c2ccc(-c3cccc(NS(=O)(=O)c4cccs4)c3)nn2)CC1	-6%	.	.	-1%	-8%	.
Cc1ccc(NC(=O)NCCN2CCN(c3ccccc3)CC2)cc1Cl	?	?	-5	.	?	2
SMILES	TDP1 cell noCPT	IL1B secr inh	Six1-Eya2 blk	TDP1 inh	TDP1 cell CPT	CtBP-E1A inh
Cc1cccc2cc(COC(=O)c3ccco3)c(=O)[nH]c12	-8%	3	-1	7%	-2%	3
COc1ccccc1N(Cc1ccccc1)S(=O)(=O)c1cccc(C(=O)NC2CC(C)(C)NC(C)(C)C2)c1	18µM*	?	-3	.	18µM*	-3
CCOc1cccc(CNn2cnnc2)c1OCc1ccccc1	-2%	-10	4	9%	4%	-6
Cc1c(-n2c(O)c(C3=c4ccccc4=NC3=O)sc2=S)c(=O)n(-c2ccccc2)n1C	?	-13	3	1%	?	-7
COc1ccc(OC)c(CN2CCN(C(=O)CCNC(=O)c3ccc(Br)cc3)CC2)c1	-3%	-16	-17	0%	0%	0
CCOC(=O)c1c(Nc2cccc(O)c2)nnc(-c2ccccc2)c1-c1ccccc1	23µM*	.	.	.	?	.
Cc1nc2nc(SCC(=O)NC3CCC(C)CC3)nn2c(C)c1Cc1ccccc1 (configuration not stated)	?	.	.	8%	18µM*	.
COc1ccccc1-c1nnc(SCC(=O)c2ccc(Cl)cc2)n1-c1ccccc1	.	.	.	6%	.	.
CCn1cc(C(=O)NCCc2ccc(OC)c(OC)c2)c(=O)c2cc(S(=O)(=O)N3CCOCC3)ccc21	18µM*	-18	6	9%	?	0
COC(=O)N[C@@H]1C[C@H]2[C@@H]3CC[C@H]4C[C@@H](OC)CC[C@]4(C)[C@H]3CC[C@@]12C	15µM*	41	0	0%	13µM*	5
COCCN1C(=O)/C(=C/c2ccc(OCc3ccc(C(=O)O)cc3)c(OC)c2)SC1=Nc1ccccc1	21µM*	-11	0	5%	23µM*	2
COc1ccccc1OCC(=O)NCCc1nc2ccccc2[nH]1	?	7	0	4%	-22%	4
Oc1ccc(N2CCN(c3ncnc4sc(-c5ccccc5)cc34)CC2)cc1	23µM*	-70*	-28	9%	?	-19
